The list shows a part of the results. How the calls were made is not given here.
Target: 5-hydroxytryptamine receptor 5A (Homo sapiens) (UniProt P47898)
Assay: inverse agonism at human 5-HT5A receptor – cell-based, luminescence, confirmation (AID 504916);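 further: 0% = cells with DMSO and 100% = no cells with DMSO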
Conditions: HTR5A-expressing cells, at 9.3 µM, stronger effect = higher value

Chain of 5-hydroxytryptamine receptor 5A (Homo sapiens) (P47898 whole entry, looked up): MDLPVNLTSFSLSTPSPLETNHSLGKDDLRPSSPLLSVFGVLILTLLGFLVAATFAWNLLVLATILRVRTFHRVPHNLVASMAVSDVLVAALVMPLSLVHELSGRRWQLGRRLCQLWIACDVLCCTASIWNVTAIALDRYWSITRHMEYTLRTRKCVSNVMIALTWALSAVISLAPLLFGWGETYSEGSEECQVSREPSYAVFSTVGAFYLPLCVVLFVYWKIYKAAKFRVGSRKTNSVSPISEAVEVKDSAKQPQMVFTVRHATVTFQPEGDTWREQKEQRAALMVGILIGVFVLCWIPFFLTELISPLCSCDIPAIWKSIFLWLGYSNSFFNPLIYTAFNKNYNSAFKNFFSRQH

inhibition, inactive:
Cc1noc(C)c1COc1cccc(C(=O)Nc2cccnc2)c1 4.42%
CCCCCCCCc1c(O)nc(-n2[nH]c(C)c(CCO)c2=O)[nH]c1=O -15.1%
O=C(/C=C/c1ccc(Cl)c([N+](=O)[O-])c1)c1ccc(O)cc1 -8.27%
O=c1ccc2c(-c3ccccc3S(=O)(=O)O)c3ccc(O)c(O)c3oc-2c1O -16.7%
COc1ccc(-c2nnc(SC(C)C(=O)NC3CC3)o2)cc1 (configuration not stated) 1.03%
CCOC(=O)NC(=O)C(=CNc1cccc(OC)c1)C(=O)NC(=O)OCC -98.8%
Cc1cc(C)n(-c2ccc(Cl)c(C(=O)O)n2)n1 -6.82%
